Measured values taken from the supplement of paper PMC11732987, “Enantioselective OTUD7B fragment discovery through chemoproteomics screening and high-throughput optimisation” (Communications Chemistry, 2025).

How the values were obtained:
Test in all cases: log2 ratio of Biotin-Ahx-Ub-VS probe labelling (fragment/DMSO); higher = less target engagement (more negative = stronger competition), active = hit call of the paper (q ≤ 0.05, log2 ratio ≤ -1)
Details in all cases: compound concentration: 200 uM; treatment time: 3 h
ALG13 = biological target: T1, ALG13 (UniProt Q9NP73)
T1 sequence (whole entry): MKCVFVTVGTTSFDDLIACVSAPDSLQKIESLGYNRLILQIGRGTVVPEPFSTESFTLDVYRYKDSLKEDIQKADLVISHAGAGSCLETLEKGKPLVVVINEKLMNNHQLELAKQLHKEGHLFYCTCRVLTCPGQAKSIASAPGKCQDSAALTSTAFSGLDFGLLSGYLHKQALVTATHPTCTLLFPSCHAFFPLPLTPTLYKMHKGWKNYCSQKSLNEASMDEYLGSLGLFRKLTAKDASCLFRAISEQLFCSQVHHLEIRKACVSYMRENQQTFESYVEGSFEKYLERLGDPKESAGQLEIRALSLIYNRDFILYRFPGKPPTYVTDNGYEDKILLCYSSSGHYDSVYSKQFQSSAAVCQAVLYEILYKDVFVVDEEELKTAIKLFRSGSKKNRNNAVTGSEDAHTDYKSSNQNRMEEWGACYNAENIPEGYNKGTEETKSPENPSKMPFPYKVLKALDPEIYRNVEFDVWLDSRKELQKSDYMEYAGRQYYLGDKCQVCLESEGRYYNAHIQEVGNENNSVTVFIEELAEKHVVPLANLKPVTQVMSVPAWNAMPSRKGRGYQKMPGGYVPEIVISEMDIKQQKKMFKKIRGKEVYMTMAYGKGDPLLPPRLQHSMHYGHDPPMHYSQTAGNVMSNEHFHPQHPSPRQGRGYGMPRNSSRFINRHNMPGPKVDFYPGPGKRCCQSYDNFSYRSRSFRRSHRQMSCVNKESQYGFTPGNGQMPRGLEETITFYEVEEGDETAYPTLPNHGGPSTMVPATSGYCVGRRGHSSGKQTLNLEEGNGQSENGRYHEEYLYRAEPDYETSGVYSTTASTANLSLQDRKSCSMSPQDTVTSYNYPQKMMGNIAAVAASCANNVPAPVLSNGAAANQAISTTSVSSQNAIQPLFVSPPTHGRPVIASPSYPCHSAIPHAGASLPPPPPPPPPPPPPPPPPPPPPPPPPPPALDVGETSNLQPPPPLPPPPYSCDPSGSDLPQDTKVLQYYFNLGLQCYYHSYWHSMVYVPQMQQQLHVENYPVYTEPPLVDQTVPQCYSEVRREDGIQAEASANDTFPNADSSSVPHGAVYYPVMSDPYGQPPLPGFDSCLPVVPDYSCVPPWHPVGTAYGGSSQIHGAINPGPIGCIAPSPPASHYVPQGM
Outline: (§1)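 HEK293T lysate, 495 µg per sample in Tris/CHAPS/IGEPAL buffer with protease inhibitors, was treated in triplicate with fragment at 200 µM or vehicle for 3 h and then with Biotin-Ahx-Ub-VS at 0.5 µM final for 1 h. Labelled DUBs were NeutrAvidin-enriched, digested with LysC and trypsin, and run by diaPASEF LC-MS/MS. Spectronaut label-free quantities were global-median-normalised, and values are average log2 fragment/vehicle ratios by unpaired t-test on proteins with ≥2 unique peptides.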

ATXN3 = ATXN3 (UniProt P54252)
Sequence of ATXN3 (P54252 whole entry): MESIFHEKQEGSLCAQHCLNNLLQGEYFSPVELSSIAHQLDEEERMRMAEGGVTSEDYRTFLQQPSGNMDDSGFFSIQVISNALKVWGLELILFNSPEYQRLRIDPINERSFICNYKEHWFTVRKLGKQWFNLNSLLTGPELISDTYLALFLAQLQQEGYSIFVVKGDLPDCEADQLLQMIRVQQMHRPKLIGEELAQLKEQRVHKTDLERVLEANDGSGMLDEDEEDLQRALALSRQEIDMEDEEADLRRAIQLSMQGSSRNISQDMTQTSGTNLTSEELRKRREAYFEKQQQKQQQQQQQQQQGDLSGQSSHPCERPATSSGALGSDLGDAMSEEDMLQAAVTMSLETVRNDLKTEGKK
Outline: as §1

BAP1 = biological target: T2, BAP1 (UniProt Q92560)
T2 sequence (whole entry): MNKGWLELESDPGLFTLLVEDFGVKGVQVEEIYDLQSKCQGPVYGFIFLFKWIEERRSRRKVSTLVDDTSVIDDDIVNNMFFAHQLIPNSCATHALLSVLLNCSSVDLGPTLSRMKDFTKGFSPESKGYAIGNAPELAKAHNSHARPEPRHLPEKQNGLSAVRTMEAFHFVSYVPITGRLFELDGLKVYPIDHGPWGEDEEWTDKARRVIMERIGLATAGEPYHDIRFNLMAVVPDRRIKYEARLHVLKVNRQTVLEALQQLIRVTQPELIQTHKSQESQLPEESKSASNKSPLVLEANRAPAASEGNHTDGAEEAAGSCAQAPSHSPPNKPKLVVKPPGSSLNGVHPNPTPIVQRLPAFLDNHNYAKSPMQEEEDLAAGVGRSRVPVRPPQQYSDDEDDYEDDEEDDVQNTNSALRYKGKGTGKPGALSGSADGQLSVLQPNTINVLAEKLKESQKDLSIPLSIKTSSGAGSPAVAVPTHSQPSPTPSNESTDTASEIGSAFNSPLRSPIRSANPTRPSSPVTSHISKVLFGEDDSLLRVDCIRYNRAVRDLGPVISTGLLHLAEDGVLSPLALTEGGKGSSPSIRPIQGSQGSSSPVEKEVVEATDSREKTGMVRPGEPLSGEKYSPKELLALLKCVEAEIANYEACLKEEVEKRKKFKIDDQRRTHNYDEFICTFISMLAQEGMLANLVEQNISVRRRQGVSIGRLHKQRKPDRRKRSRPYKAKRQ
Outline: as §1

EIF3F = EIF3F (UniProt O00303)
Sequence of EIF3F (O00303 whole entry): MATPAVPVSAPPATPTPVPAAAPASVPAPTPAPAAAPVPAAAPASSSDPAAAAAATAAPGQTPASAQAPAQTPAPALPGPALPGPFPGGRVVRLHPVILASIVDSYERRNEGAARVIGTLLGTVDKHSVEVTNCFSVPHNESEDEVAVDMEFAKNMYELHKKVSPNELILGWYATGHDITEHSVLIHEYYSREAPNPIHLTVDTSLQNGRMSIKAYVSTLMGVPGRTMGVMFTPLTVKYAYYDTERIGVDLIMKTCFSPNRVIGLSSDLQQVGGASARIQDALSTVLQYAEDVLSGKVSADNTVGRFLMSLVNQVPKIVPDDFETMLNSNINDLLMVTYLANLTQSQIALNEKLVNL
Outline: as §1

EIF3H = EIF3H (UniProt O15372)
Sequence of EIF3H (O15372 whole entry): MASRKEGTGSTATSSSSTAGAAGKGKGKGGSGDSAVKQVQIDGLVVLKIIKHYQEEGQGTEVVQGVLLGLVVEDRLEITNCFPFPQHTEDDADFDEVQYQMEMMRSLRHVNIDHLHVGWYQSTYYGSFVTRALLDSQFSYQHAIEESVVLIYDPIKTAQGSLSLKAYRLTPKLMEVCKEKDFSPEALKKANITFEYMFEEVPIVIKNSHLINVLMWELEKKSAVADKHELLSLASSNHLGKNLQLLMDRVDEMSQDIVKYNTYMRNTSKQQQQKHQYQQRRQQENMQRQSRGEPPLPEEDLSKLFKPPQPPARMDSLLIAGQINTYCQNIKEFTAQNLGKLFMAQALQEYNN
Outline: as §1

FAM105A = biological target: T3, FAM105A (UniProt Q9NUU6)
T3 sequence (whole entry): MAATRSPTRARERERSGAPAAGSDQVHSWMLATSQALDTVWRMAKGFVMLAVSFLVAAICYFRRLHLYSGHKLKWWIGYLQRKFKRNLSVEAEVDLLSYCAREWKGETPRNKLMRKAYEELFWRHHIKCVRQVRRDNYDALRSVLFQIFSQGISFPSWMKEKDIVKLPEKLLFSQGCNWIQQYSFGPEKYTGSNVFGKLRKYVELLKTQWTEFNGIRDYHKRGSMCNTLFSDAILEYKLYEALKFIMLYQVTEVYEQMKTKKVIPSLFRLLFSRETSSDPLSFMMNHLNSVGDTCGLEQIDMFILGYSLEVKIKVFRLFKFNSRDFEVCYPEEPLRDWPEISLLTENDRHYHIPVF
Outline: as §1

OTUB1 = OTUB1 (UniProt Q96FW1)
Sequence of OTUB1 (Q96FW1 whole entry): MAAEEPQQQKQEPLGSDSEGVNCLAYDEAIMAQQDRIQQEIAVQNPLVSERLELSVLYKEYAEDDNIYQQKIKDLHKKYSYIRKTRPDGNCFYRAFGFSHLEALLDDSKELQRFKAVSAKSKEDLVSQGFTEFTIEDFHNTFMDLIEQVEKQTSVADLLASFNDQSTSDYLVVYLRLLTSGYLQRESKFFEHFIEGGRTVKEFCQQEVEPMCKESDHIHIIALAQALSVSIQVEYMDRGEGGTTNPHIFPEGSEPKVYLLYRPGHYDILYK
Outline: as §1

OTUD4 = biological target: T4, OTUD4 (UniProt Q01804)
T4 sequence (whole entry): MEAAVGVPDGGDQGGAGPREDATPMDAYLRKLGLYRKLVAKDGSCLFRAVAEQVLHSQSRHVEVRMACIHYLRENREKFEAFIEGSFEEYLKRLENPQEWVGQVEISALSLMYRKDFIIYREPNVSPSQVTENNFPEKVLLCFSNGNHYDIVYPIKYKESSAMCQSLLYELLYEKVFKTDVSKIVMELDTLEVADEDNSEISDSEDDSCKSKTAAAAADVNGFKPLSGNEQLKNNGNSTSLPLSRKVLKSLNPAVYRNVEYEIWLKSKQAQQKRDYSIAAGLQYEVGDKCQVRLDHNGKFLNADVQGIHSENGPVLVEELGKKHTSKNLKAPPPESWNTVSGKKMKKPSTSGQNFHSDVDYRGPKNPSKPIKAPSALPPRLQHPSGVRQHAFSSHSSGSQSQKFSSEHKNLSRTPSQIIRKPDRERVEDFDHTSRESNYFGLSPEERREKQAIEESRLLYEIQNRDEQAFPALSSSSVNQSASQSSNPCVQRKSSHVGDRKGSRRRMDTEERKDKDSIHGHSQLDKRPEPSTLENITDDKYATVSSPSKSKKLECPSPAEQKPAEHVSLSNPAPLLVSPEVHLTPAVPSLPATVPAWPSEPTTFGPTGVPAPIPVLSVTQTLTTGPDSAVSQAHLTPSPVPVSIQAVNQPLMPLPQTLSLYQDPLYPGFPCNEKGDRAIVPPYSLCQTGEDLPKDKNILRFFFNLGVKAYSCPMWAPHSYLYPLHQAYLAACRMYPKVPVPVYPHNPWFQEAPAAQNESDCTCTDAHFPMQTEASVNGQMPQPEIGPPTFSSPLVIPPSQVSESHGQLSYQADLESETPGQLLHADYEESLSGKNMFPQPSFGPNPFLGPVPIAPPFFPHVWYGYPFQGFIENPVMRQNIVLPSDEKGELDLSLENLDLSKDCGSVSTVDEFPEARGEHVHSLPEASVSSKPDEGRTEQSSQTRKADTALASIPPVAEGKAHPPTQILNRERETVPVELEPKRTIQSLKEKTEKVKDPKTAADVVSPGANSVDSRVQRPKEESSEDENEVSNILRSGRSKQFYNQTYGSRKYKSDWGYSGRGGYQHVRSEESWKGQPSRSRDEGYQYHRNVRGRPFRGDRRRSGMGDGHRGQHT
Outline: as §1

OTUD5 = biological target: T5, OTUD5 (UniProt Q96G74)
T5 sequence (whole entry): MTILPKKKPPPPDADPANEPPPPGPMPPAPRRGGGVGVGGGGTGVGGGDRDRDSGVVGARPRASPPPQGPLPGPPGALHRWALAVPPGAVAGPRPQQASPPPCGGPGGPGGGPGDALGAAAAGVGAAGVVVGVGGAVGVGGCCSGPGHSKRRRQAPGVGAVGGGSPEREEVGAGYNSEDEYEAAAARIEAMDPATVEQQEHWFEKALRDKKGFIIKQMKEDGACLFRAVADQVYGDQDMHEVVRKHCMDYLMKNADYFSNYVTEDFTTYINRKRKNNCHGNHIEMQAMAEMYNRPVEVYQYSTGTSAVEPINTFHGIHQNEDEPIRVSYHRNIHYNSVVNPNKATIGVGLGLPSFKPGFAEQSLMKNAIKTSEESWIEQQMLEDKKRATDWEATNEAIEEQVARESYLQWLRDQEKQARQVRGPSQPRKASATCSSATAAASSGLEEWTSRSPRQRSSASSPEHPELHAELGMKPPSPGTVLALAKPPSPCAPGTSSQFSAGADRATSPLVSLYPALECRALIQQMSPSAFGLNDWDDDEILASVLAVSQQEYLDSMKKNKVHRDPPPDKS
Outline: as §1

Measured: log2 ratio of Biotin-Ahx-Ub-VS probe labelling

Cc1cccn2cc(CCNC(=O)CCl)nc12.Cl
inactive: ALG13 0.103 | ATXN3 -0.114 | BAP1 -0.597 | EIF3F -0.323 | EIF3H 0.00132 | FAM105A 0.112 | OTUB1 -0.0371 | OTUD4 0.123 | OTUD5 0.0126
